The panel holds about 83,000 compounds, 20% with a hit somewhere; the sample as a whole holds those more often.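 How to read the values: 0–100, growth inhibition (40 = 60% inhibited); 0, no net growth; -100 to 0, cell death (-40 = 40% of starting cells died; -100 = all dead).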 A number with no mark means an inactive call. Activity calls are given as the source filed them. Rule for the calls: active = growth percent below 10; inactive = the rest.

The test system of one assay is BT-549 breast. Briefly: NCI-60 one-dose screen, 48 h (100 = growth as untreated, 0 = no growth, -100 = all killed). The settings on record: 10 µM unless noted.
With `[Cl][Hg][c]1cc(Br)cc(Br)c1`, the growth was 48%.
Same read-out and setting: with `COc1ccc2c(c1)c(-c1nc(-c3c[nH]c4ncccc34)cs1)cn2CCCCN1CCCCC1` the figure was 69.2%.
`C=COC(=O)CCN1CC1`: the growth was 110%.
Take `COC(=O)[C@@H](C)C[C@H](Cc1ccccc1)NC(=O)c1csc([C@@H](C[C@H](C(C)C)N(C)C(=O)[C@@H](NC(=O)[C@H]2CCCCN2C)C2CCCCC2)OC(C)=O)n1`: the growth was -11.8% (active).
Same read-out and setting: for `CCOC(=O)[C@@H](C)C[C@H](Cc1ccccc1)NC(=O)c1csc([C@@H](C[C@H](C(C)C)N(C)C(=O)CNC(=O)[C@H]2CCCCN2C)OC(C)=O)n1` the value was 30.9%.
The same measure, in the same setting: for `CC1=C(CNO)C2=C(C)C3(CC3)[C@@](C)(O)C(=O)C2=C1` the value was -13% (active); for `C[C@]12CCc3sc(-c4ccccc4O)nc3C1=CC[C@@H]1[C@@H]2CC[C@]2(C)C(=O)CC[C@@H]12`, 110%; for `COC(=O)[C@@H](C)C[C@H](Cc1ccc2ccccc2c1)NC(=O)c1csc([C@@H](C[C@H](C(C)C)N(C)C(=O)[C@@H](NC(=O)[C@H]2CCCCN2C)C(C)C)OC(C)=O)n1`, -22.3% (active).
On the same count and under the same terms, with `COc1cccc(/C=C/[N+](=O)[O-])c1` the figure was 29.5%; with `CC[C@H](C)[C@H](NC(=O)c1cccn1C)C(=O)N(C)[C@H](C[C@@H](OC(C)=O)c1nc(C(=O)N[C@@H](Cc2ccccc2)C[C@H](C)C(=O)OC)cs1)C(C)C`, -27% (active); with `[Cl][Hg][n]1c(-c2ccco2)nc2ccccc21`, 99.2%.
In the case of `COc1ccc2c(c1)c(-c1nc(-c3cn(C)c4ncccc34)cs1)cn2CCCCN1CCCCC1`, the growth was 85.1%.

For the next assay, the system named is MDA-MB-435 melanoma. The assay is described as above. The settings on record: 10 µM unless noted.
Turning to `Fc1c[c-]c(-c2ccccn2)c(F)c1.[CH3-].[Pt+2].c1ccc([PH+](c2ccccc2)c2ccccn2)cc1`, the growth is -50.5% (active).
Still for that read-out and setting: with `CC(=O)O[C@@H]1CC[C@]2(C)[C@H]3CC[C@]4(C)C(=O)CC[C@H]4[C@@H]3C[C@@H]3SC(N)=N[C@@]32C1` the figure was 2.34% (active).
The same measure, in the same setting: with `COc1cc2c(cc1OCc1ccccc1)C(CC(C)C)=[N+](C)CC2` the figure was 96.6%.
Consider `CC(C)=CCC[C@H](C(=O)O)[C@@H]1CC[C@]2(C)C3=C(CC[C@@]12C)[C@@]1(C)CC[C@H](O)C(C)(C)[C@@H]1CC3`, for which the growth was 103%.
On the same count and under the same terms, with `CC(C)=CCc1c(O)c(C(=O)CC(C)C)c(O)c2c(-c3ccccc3)cc(=O)oc12` the figure was 57.1%.
Turning to `Cc1ccc(C(Cc2ccccc2)NCCO)cc1` (stereo not given), the growth is 99.1%.
The same measure, in the same setting: with `O=C(O)CNC(=O)C(Cl)(Cl)Cl` the figure was 97.8%; with `COC(=O)[C@@H](C)C[C@H](Cc1ccccc1)NC(=O)c1csc([C@@H](C[C@H](C(C)C)N(C)C(=O)[C@@H](NC(=O)[C@H]2CCCCN2C)c2ccc(F)cc2)OC(C)=O)n1`, -27.7% (active).
Still for that read-out and setting: with `C[C@]12CC[C@H]3[C@@H](C[C@@H]4SC(Nc5ccccc5)=N[C@@]45CC(O)CC[C@]35C)[C@@H]1CCC2O` (stereo not given in full) the figure was 3.47% (active); with `COc1ccc(/C=C\c2cc(OC)c(OC)c(OC)c2)cc1NC(=O)/C=C/c1cc(OC)c(OC)c(OC)c1`, -53.2% (active).
Still for that read-out and setting: with `O=C(N/N=C/c1ccc(N(CCCl)CCCl)cc1)c1cccc2ccccc12` the figure was 13.8%; with `CC(=O)O[C@H](C[C@H](C(C)C)N(C)C(=O)[C@@H](NC(=O)[C@H]1CCCCN1C)C(C)C)c1nc(C(=O)N[C@@H](Cc2ccccc2)C[C@H](C)C(=O)O)c(CCOCc2ccccc2)s1`, -49.7% (active); with `COc1cc2c(cc1OCCCCn1c(-c3cccs3)nc3ccccc31)N=C[C@@H]1CCCN1C2=O`, -78.8% (active).
As for `C1CCC2(CC1)OOCNCOO2`, the growth is 101%.
Still for that read-out and setting: for `COC1=CC(=O)O[C@@H](/C=C/c2ccc3c(c2)OCO3)C1` the value was 100%.
Same read-out and setting: for `O=C(CC1(O)C(=O)Nc2ccc(Cl)cc21)c1ccc(C(=O)NCC2CCC3(CC2)OOC2(CCCCC2)OO3)cc1` (stereo not given) the value was 8.39% (active); for `C/C(=C\c1ccn(-c2ccc(N)cc2C(F)(F)F)n1)[C@@H]1C[C@@H]2O[C@]2(C)CCC[C@H](C)[C@H](O)[C@@H](C)C(=O)C(C)(C)[C@@H](O)CC(=O)O1`, -61.7% (active).
`O=NNc1ccccn1`: the growth was 111%.
Still for that read-out and setting: for `N#CC1(c2ccccc2)CCN(Cc2ccccc2)CC1` the value was 95.2%; for `CN(C)CCCOc1ccc2c(c1)c(C(=O)C(=O)NCCO)cn2Cc1ccccc1`, 103%; for `CC12CCC=CC1CCC1C2CCC2(C)C(c3ccc(=O)oc3)CCC12O` (stereo not given), -95.2% (active).
On to `CCCCOc1ccc(C(N)Cc2ccccc2)cc1` (stereo not given), for which the growth was 43.2%.
The same measure, in the same setting: for `CCC1CN1CCCCN1CC1CC` (stereo not given) the value was 93.7%.
Still for that read-out and setting: with `CC1(C)C(C(=O)c2cn(CCCCF)c3ccccc23)C1(C)C` the figure was 108%; with `Cc1cc(N(CCCl)CCCl)ccc1C=Nc1cccnc1`, 101%; with `COC(=O)[C@H](Cc1ccccc1)NC(=O)c1csc([C@@H](C[C@H](C(C)C)N(C)C(=O)[C@@H](NC(=O)[C@H]2CCCCN2C)C2CC2)OC(C)=O)n1`, -44.4% (active).
The same measure, in the same setting: for `[Cl][Hg][c]1cc(Br)cc(Br)c1` the value was 58.2%.
Consider `COc1ccc2c(c1)c(-c1nc(-c3c[nH]c4ncccc34)cs1)cn2CCCCN1CCCCC1`, for which the growth was -92.7% (active).
Same read-out and setting: with `C=COC(=O)CCN1CC1` the figure was 105%.
Take `COC(=O)[C@@H](C)C[C@H](Cc1ccccc1)NC(=O)c1csc([C@@H](C[C@H](C(C)C)N(C)C(=O)[C@@H](NC(=O)[C@H]2CCCCN2C)C2CCCCC2)OC(C)=O)n1`: the growth is -47.6% (active).
In the case of `CCOC(=O)[C@@H](C)C[C@H](Cc1ccccc1)NC(=O)c1csc([C@@H](C[C@H](C(C)C)N(C)C(=O)CNC(=O)[C@H]2CCCCN2C)OC(C)=O)n1`, the growth was -63.8% (active).
The same measure, in the same setting: with `CC1=C(CNO)C2=C(C)C3(CC3)[C@@](C)(O)C(=O)C2=C1` the figure was 92.1%; with `C[C@]12CCc3sc(-c4ccccc4O)nc3C1=CC[C@@H]1[C@@H]2CC[C@]2(C)C(=O)CC[C@@H]12`, 102%.
Same read-out and setting: for `COC(=O)[C@@H](C)C[C@H](Cc1ccc2ccccc2c1)NC(=O)c1csc([C@@H](C[C@H](C(C)C)N(C)C(=O)[C@@H](NC(=O)[C@H]2CCCCN2C)C(C)C)OC(C)=O)n1` the value was 19.7%; for `COc1cccc(/C=C/[N+](=O)[O-])c1`, -25.3% (active); for `CC[C@H](C)[C@H](NC(=O)c1cccn1C)C(=O)N(C)[C@H](C[C@@H](OC(C)=O)c1nc(C(=O)N[C@@H](Cc2ccccc2)C[C@H](C)C(=O)OC)cs1)C(C)C`, -18.2% (active).
For `[Cl][Hg][n]1c(-c2ccco2)nc2ccccc21`, the growth is 95.7%.
Same read-out and setting: with `COc1ccc2c(c1)c(-c1nc(-c3cn(C)c4ncccc34)cs1)cn2CCCCN1CCCCC1` the figure was -88.9% (active).

For the origin of these results see PubChem BioAssay (NCI).
